Akt phos inh: inhibitors of Akt phosphorylation. activity change, % for hits at 50 µM. Neuro2A IGF-stimulated pAkt S473 HTRF, 20 min; active compounds read low. 0.32% of 360,000 active; in the data active = activity change below about -80%; inconclusive = mostly about -51% to -80%; note: % is set by controls: 0 for no effect and ±100 for the full control effect
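Neuro2A cells in DMEM with 0.5% FBS, overnight at 37 deg C, given compound at single 50 µM final, then IGF (6 nM final) for 20 min at 37 deg C. Lysed; phospho-Akt Ser473 by HTRF after 24 h, 665/615 ratio.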
LDHA block: blocks human lactate dehydrogenase A; P00338; 0.15% of 480,000 active; activity change, % (values are at about 110 or 230 µM); purified LDHA, NADH/diaphorase-resazurin fluorescence; active compounds read low; in the data active = activity change below about -30%; inconclusive = mostly about -25% to -30%;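 note: plate controls were DMSO wells for no effect and wells without enzyme for full effect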
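LDH5 2 nM; NADH 0.06 mM, pyruvate 0.2 mM; 200 mM Tris pH 7.4, EDTA, Tween-20; 5 min RT. Detection: diaphorase 0.133 mg/mL + resazurin 37 µM, fluorescence ex540/em590 at 0 and 20 min; normalized to enzyme-free and DMSO wells.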
DRD3 antagonist: blocks the human D3 dopamine receptor; P35462; D3R cells, DiscoveRx beta-arrestin luminescence, antagonist mode; active compounds read low; max response, negative = inhibition, %; 2.5% of 360,000 active; AID 652054; in the data active = max response below about -50%; inconclusive = no clear call, values can overlap the other calls; note: % is set by controls: 0 for no effect and ±100 for the full control effect
Target sequence (P35462 whole entry, looked up): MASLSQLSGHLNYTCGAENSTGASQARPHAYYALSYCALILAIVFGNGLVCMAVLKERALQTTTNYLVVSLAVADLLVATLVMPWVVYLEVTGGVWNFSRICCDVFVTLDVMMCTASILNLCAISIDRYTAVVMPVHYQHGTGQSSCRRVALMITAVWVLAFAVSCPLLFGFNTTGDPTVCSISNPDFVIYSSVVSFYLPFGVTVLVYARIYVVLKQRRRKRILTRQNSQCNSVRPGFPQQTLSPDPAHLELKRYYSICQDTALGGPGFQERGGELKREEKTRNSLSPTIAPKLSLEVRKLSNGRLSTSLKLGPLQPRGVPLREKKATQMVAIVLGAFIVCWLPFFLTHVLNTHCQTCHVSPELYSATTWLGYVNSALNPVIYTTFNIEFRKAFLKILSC
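Cells plated overnight at 1500 cells/well, then exposed to library compounds with dopamine controls for 90 minutes at 37 degrees C. DiscoveRx reagent added for 30–60 minutes at room temperature; luminescence read, quantitative HTS format.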
PI4K2A inh: PI4K2A (human) kinase inhibition; 0.13% of 420,000 active; activity change, negative = inhibition, % at 76.9 µM; purified PI4K2A, ADP-Glo luminescence, 1 h; active compounds read low; Q9BTU6; AID 1346378; in the data active = activity change below about -50%; inconclusive = mostly about -30% to -49%;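 note: -100% = wells without enzyme as full effect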
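Compounds are screened against recombinant PI4K2A using PI as substrate and ATP, the latter dispensed at 300 microM. Reactions run one hour at ambient temperature before ADP-Glo detection; full inhibition defined by wells lacking enzyme.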
RGS4 inhibitor: blocks human RGS4-accelerated GTP hydrolysis; 0.039% of 390,000 active; Potency, µM (highest dose often 114 µM), for the others: top-dose activity change, negative = inhibition, hits mostly inhibitors; P49798; Transcreener GDP fluorescence polarization, RGS4-accelerated GTP hydrolysis; active = well fitted inhibition curve with a large enough effect; inconclusive = small, poorly fitted or top-dose-only effect; inactive = no such curve, though single readings can be large or run the other way; note: potency is the fitted concentration of half-maximal effect; % is set by controls: 0 for no effect and ±100 for the full control effect; nearly all actives have a fitted effect of over 75% in size
Target sequence (P49798 whole entry, looked up): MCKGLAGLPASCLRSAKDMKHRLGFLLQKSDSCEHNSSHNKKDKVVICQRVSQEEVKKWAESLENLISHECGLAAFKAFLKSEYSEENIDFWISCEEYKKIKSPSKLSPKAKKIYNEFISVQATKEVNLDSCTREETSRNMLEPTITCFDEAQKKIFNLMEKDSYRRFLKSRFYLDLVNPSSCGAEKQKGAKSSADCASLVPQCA
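MLSMR compounds (23 nl, pin-transferred) preincubated 10 min at room temperature with a 500nM (2x) first reagent, then RGS4 at 900nM (2x) plus Transcreener GDP mix added; fluorescence polarization (620/688 nm) read before and after 90 min at 30 °C.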
D3 ag: D3 dopamine receptor (human) agonism. max activation, %. 0.58% of 410,000 active. P35462. D3R DiscoveRx beta-arrestin cells, luminescence, 90 min. AID 652048; in the data active = max activation above about 30%; note: 0% is about no effect
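Agonist mode: compounds and dopamine controls were applied to plated cells for 90 min at 37 degrees C after an overnight attachment at 1500 cells/well. Luminescent read-out followed 30 - 60 minutes at room temperature with DiscoveRx detection reagent.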
* = called active by the depositor; i = inactive; ? = inconclusive; · = not tested or not shown; + = active, no number; ! = a repeat was not active; [ ] = another dose, or the depositor's remark. Rows were chosen to be rich in hits. Some 2.8% of all compounds tested hit in one or more screens of this group.

SMILES	Akt phos inh	LDHA block	DRD3 antagonist	PI4K2A inh	RGS4 inhibitor	D3 ag
CCn1c(CNc2nc3ccccc3n2C(C)C)nc2ccccc21	i	?	-59*	2	16%[11.4 µM]	-13
COC(=O)C1=C(C)NC2=C(C(=O)c3ccccc32)C1c1cccc(OC)c1 (centres undefined)	i	0	-14	-1	4%	3
CC1(C(=O)NCc2ccc(C(F)(F)F)cc2)CCN1Cc1cc2ccccc2o1 (centres undefined)	i	4	17	0	·	1
N#Cc1c(NC(=O)c2ccc(Br)o2)n(-c2ccccc2)c2nc3ccccc3nc12	i	-1	14	-52*	-31%	-2
Cc1ccc(-n2c(CCc3nc4ccccc4[nH]3)n[nH]c2=S)cc1	i	-7	-51*	-1	?	-19
COc1ccc(C(CNC(=O)c2cc3ccccc3cc2OC)N2CCCC2)cc1 (centres undefined)	i	-4	-56*	4	-15%	-10
COc1ccc(C(CNC(=O)CN2CCN(C(=O)C3CC3)CC2)c2c[nH]c3ccccc23)cc1 (centres undefined)	·	-2	·	·	·	·
Cc1ccc(NC(=O)CN2CC(C)SC2=NC2CCCCC2)cc1 (centres undefined)	i	-8	-96*!	-5	-3%	-16
COc1cccc(/C=C/C(=O)c2cccc(O)c2)c1	·	0	·	·	·	·
Cc1c(C)n(CCCN2CCOCC2)c2ncn3nc(-c4ccccn4)nc3c12	·	13	·	·	·	·
O=C(NCCc1ccccc1)c1ccc(CS(=O)(=O)c2ccc(Br)cc2)o1	i	-1	2	1	-7%	2
CCCNC(=O)COc1ccc2ccc(=O)oc2c1	·	-2	·	·	·	·
CCCCC1CCC(c2nc(C#N)c(N3CCN(CC)CC3)o2)CC1 (centres undefined)	·	-6	·	·	·	·
Cc1nc(C(F)(F)F)c(C(=O)N/N=C(\N)c2ccccn2)s1	i	11	-52*	1	-7%	-4
Cc1ccc(NC(=O)Cn2nc3ccc(SC(C)C)nn3c2=O)c(Cl)c1	·	-11	·	·	·	·
CCCn1c(N2CCN(C(=O)Nc3ccccc3)CC2)nc2ccccc21	i	-5	4	0	1%	-2
O=C(O)CC1S/C(=N/N=C/c2ccc(-c3ccc(Cl)cc3[N+](=O)[O-])o2)NC1=O (centres undefined)	i	7	-77*	-12	?	-7
CCN(CC)S(=O)(=O)c1ccc(C)c(C)c1	i	-10	25	3	22%	5
O=C(NCc1ccco1)C1CCN(S(=O)(=O)N2CCOCC2)CC1	i	4	18	-85*	-5%	1
N#CC(=Cc1ccc(-c2ccccc2)cc1)C(=O)c1ccccc1	i	-2	22	-12	·	1
Cc1ccc(N/N=C(\Cc2nc3ccccc3[nH]2)c2ccccc2)cc1	i	10	-60*	0	?	-23
Cc1ccc(NC(=O)Nc2c(NC3CCCCC3)c3ccccc3oc2=O)cc1	·	-9	·	·	·	·
O=C(CCNS(=O)(=O)c1cccc2nsnc12)NCCC1=CCCCC1	-111%*	7	-22	1	17%	-8
CCOc1ccc(NCc2cccn2-c2nnc(N3CCC(C(=O)NC(C)CC)CC3)s2)cc1 (centres undefined)	·	4	·	·	·	·
COc1ccc(Cc2n[nH]c(=S)o2)cc1	i	-6	-20	0	0%	-6
SMILES	Akt phos inh	LDHA block	DRD3 antagonist	PI4K2A inh	RGS4 inhibitor	D3 ag
CCOC(=O)N1CCN(C(=O)CSCC(=O)Nc2nc(-c3ccc(OC)cc3)cs2)CC1	i	-2	6	-2	2%	-13
O=c1cc(CSc2ccccc2)[nH]c2ccccc12	i	-4	-7	7	21%	-1
Cc1c(C)n(Cc2ccncc2)c2ncn3nc(Cc4ccccc4)nc3c12	·	15	·	·	·	·
CCOC(=O)CN1C(=O)C(C)(C)Oc2ccc(C(=O)NC(C)(C)CC)cc21	-111%*	-17	-16	9	7%	-1
O=C(Nc1ccc(F)cc1)c1nc(S(=O)(=O)Cc2ccc(F)cc2)ncc1Cl	·	-11	·	·	·	·
CCN(CC)CC(C)(C)C(=O)/C=C/c1ccc(/C=C/C(=O)C(C)(C)CN(CC)CC)cc1	i	-12	-64*	14	-34%	-14
O=C1C=CC(=O)N1c1ccc2c(c1)Cc1cc(F)ccc1-2	i	-7	-8	8	?	5
CC(=O)N1CCc2c(sc3c2c(=O)n(Cc2ccccc2)c(=O)n3Cc2ccccc2Cl)C1	·	-1	·	-1	2%	1
COc1cc(OC)cc(C(=O)N(C)Cc2cc(Br)ccc2OC)c1	·	-5	·	·	·	·
COc1ccccc1NC(=O)C(C)N(C)CC(=O)Nc1cccc2ccccc12 (centres undefined)	i	3	-14	-2	-12%	4
COc1cc(NC(=O)C2CC(=O)NC3=C2C(=O)CCC3)c(OC)cc1Cl (centres undefined)	i	-2	-16	2	-37%	39*
Cc1ccc(C(=O)CSc2nc3cccnc3n2C)cc1	-106%*	-6	14	-1	-26%	-1
CCOc1ccc2[nH]c(SCC(=O)OC)c([N+](=O)[O-])c2c1	i	6	-53*	0	-46%	-13
CC(C)(C)C1CCc2sc(C(=O)NCc3cnc(-c4ccccc4)s3)cc2C1 (centres undefined)	·	8	·	·	·	·
CC(C)c1ccc(NC(=O)Nc2nc(C(N)C3CCCCC3)cs2)cc1 (centres undefined)	i	-9	11	-3	·	-7
COC(=O)c1c(-c2ccccc2)csc1NC(=O)CN1CCOCC1	·	1	·	·	·	·
CN(C(=O)c1cccc(OC(F)F)c1)C1CCCCC1	·	4	·	·	·	·
Cc1ccc(C(=O)C(C)C(=O)c2ccc(C)c(C)c2)cc1C	·	-11	·	·	·	·
C/C(=N/NC(=O)c1cccs1)c1c(C)[nH]n(-c2nc3ccccc3s2)c1=O	i	-11	?	-66*	2%[11.4 µM]	-10
O=C(Cn1c(=O)[nH]c2c(-c3ccccc3)c[nH]c2c1=O)NCc1ccc(F)cc1	·	8	·	·	·	·
Cc1cc(=O)oc2cc(OCCSCCN3CCCCC3)ccc12	i	-2	-66*	1	22%	-12
O=C(CCc1ccc(O)c(O)c1)NNC(=S)Nc1ccc(Br)cc1Cl	i	5	?	-2	-25%	37*
O=C(NCC(c1ccco1)N1CCN(c2ccccc2F)CC1)C(=O)NC1CCCCC1 (centres undefined)	i	-3	4	3	14%	54*
COc1cccc(OC)c1OCCNCC1COc2ccccc2O1 (centres undefined)	i	0	-94*	3	17%[56.9 µM]	-84
O=S(=O)(Nc1ccc2oc(-c3ccc(I)cc3)nc2c1)c1ccccc1	·	13	·	·	·	·
O=C(NC(c1cccnc1)c1ccc2c(c1)OCO2)C1CCN(CCOc2ccc(Cl)cc2Cl)CC1 (centres undefined)	i	-4	-69*	-8	·	-14
Cc1ccc2oc(=O)c(S(=O)(=O)c3ccc(F)c(C)c3)cc2c1	·	2	·	·	·	·
CCC(Sc1nc2ccncc2[nH]1)C(=O)Nc1cc(Cl)ccc1C (centres undefined)	i	-2	152	1	1%	35*!
COc1ccccc1N1CCN(CCCCOc2c(OC)cccc2OC)CC1	i	-18	-108*	3	7%	-16

Assay outcomes: PubChem, National Center for Advancing Translational Sciences (NCATS)
